# Screens: PubChem, National Center for Advancing Translational Sciences (NCATS)
# KDM5B inh = inhibitors of human KDM5B histone demethylase; Q9UGL1; Potency, µM (titrated, usually from 57.7 µM), actives largely listed as inhibitors; KDM5B demethylase, FDH-coupled NADH fluorescence (FDH is formaldehyde dehydrogenase); 2.6% of 220,000 active; active = well fitted inhibition curve with a large enough effect; note: 0% is about no effect; nearly all actives have a fitted effect of over 70% in size
# Target sequence (Q9UGL1 whole entry, looked up): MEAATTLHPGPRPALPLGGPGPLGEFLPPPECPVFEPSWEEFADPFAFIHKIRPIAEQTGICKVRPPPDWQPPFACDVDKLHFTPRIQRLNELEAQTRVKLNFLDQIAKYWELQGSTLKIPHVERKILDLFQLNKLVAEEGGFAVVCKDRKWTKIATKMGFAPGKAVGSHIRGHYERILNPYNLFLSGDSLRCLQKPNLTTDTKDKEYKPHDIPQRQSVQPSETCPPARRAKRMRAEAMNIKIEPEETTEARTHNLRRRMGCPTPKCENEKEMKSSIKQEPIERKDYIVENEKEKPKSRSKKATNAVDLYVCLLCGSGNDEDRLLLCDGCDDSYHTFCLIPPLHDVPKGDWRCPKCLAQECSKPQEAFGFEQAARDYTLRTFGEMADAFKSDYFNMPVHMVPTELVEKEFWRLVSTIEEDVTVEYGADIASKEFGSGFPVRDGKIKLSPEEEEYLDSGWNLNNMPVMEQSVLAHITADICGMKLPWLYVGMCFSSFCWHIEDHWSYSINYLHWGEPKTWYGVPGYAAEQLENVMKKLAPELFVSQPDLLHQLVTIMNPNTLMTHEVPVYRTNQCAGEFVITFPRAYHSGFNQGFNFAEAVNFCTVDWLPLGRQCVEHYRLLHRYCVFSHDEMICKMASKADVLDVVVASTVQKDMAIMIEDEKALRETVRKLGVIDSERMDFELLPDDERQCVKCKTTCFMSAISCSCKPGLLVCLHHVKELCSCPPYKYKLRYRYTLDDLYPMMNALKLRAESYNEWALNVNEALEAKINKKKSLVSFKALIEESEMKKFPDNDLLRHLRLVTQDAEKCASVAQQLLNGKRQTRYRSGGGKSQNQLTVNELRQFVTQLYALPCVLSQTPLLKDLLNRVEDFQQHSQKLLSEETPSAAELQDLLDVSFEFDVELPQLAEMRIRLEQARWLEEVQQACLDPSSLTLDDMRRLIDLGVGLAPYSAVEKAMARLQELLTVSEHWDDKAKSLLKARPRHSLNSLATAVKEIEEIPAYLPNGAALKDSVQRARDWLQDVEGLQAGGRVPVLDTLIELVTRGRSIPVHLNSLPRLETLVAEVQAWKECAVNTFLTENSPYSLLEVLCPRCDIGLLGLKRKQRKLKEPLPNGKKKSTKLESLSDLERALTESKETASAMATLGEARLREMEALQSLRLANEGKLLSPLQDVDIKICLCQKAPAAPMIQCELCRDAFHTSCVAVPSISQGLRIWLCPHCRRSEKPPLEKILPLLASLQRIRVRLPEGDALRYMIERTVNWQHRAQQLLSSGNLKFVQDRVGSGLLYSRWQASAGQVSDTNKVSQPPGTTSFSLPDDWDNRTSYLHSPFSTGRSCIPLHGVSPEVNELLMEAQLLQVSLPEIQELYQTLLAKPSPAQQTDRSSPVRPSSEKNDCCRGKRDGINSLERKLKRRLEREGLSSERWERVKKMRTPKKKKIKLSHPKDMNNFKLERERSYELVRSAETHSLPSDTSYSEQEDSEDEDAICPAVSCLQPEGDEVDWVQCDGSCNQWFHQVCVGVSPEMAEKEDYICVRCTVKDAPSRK
#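 Inhibition is measured as reduced NADH fluorescence generation from FDH coupling to formaldehyde release. Truncated KDM5BΔAP at 200 nM final acts on H3K4me3 peptide (12.5 µM in substrate mix) in pH 7.5 HEPES buffer with Tween-20, 30 min, room temperature.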
# An asterisk follows results filed as active; i = inactive. Shown is part of a subset that was picked to be rich in hits. Potency is the fitted concentration of half-maximal effect.
SMILES,KDM5B inh
Fc1cc(F)cc(Cc2nc3nccc(-c4ccccc4)n3n2)c1,28µM*
COc1ccc(OC)c(S(=O)(=O)N2CCCCCCNC(=O)CC2)c1,i
CC(Oc1cccc(Br)c1)C(=O)NNC(=O)c1ccc2c(c1)NC(=O)CCS2 (configuration not stated),i
CN(C)C(=O)CNS(=O)(=O)c1cccc(F)c1,i
COc1ccc(NC(=O)N2CC[C@@H](CC(=O)O)[C@@H](CC3=NCCc4cc(OC)c(OC)cc43)C2)cc1,35µM*
NC(=O)c1cc2c(nc1N1CCC3(CCCN(CC4CCC4)C3)C1)CCC2 (configuration not stated),25µM*
Cc1ccccc1C(=O)N1CCCN(c2nnc3ccc(Cl)cn23)CC1,25µM*
C/C=C/Cn1c(N2CCCCC2)nc2c1c(=O)[nH]c(=O)n2C,i
Cc1ccc(/C=N/c2sc(C)c(C)c2C#N)cc1,i
COCc1nc(C2CCCN(C(=O)Cc3cccc(F)c3)C2)no1 (configuration not stated),i
COc1ccc(CNC(=O)c2cc(C)nn2-c2ccccc2)cc1,i
COc1ncccc1-c1cnc2[nH]cc(CC(=O)Nc3ccccc3)c2c1,35µM*
Cc1ccc(C)c(NC(=O)CCl)c1,i
O=C(OCc1cccc(F)c1)c1ccc(Cl)c(S(=O)(=O)N2CCCC2)c1,i
CN(C)C(=O)CCSc1ccc(F)cc1,i
COC(=O)c1ncoc1-c1ccccc1C(=O)N1CCN(c2cccc(OC)c2)CC1,i
CCC(C)NC(=O)c1cc(C2CC2)nc2ccccc12 (configuration not stated),i
COc1cccc(C(=O)NCC2(COc3cccc(C)n3)C[C@@H](O)[C@@H](O)C2)c1 (some centres not stated),i
O=C(COc1cccc(F)c1)NCCc1nnc2ccccn12,i
O=C(NCc1nnc2c(-c3nc(C4CC4)no3)cccn12)C1CCC1,28µM*
CN(Cc1ccc(C(=O)NCC(F)(F)F)cc1)C(=O)c1ccccc1,i
CCN1CCN(CCNc2ncncc2-c2nc(-c3ccccc3)no2)CC1,i
Cc1ccc(N=C2NN=C(c3c[nH]c(C(=O)N4CCCC4)c3)CS2)cc1C,i
CCCNC(=O)C1CC(=O)N(c2n[nH]c3cccc(F)c23)C1 (configuration not stated),i
Cc1ccc(N/N=C/c2ccc(C(C)(C)C)cc2)cc1Cl,i
SMILES,KDM5B inh
CCS(=O)(=O)NC(CCSC)C(=O)O (configuration not stated),i
N#Cc1ccc(S(=O)(=O)N2CCC(C(=O)Nc3nc4c(s3)CCC4)CC2)cc1,i
COc1ccc(-c2noc(-c3nc(-c4ccccc4F)no3)n2)cc1OC,i
COc1cccc(-c2cc3c(=O)n(CCNC(=O)c4cc(C)cc(C)c4)ccn3n2)c1,32µM*
Cc1cccc(C(=O)Nc2cccc(-c3ccc4nncn4n3)c2)c1,i
COc1ccc(CCN2CCC(CN(C)Cc3nc(C(C)C)cs3)CC2)cc1,i
COc1ccc(CNC(=O)Nc2ccccc2)cc1,i
C[C@@H]1C(=O)O[C@H]2[C@H]1CC[C@@]1(C)Cc3sc(Nc4ccccc4)nc3[C@@H](C)[C@H]21,i
COc1ccc(Cc2nc3c4c(C)c(C)n(-c5cc(C)ccn5)c4ncn3n2)cc1OC,i
COCCNC(=O)CCCN1C(=O)COc2ccc(C(=O)COc3ccc(C)cc3C)cc21,i
CC(C)c1ccc(CC(=O)N2CCCc3ncc(C(=O)NCc4ccccc4)cc32)cc1,i
CN1C(=O)CO[C@H]2CN(S(C)(=O)=O)C[C@H]21,i
COc1cc(-c2nc3cc(NC(=O)c4ccc(Cl)cc4)ccc3o2)cc(OC)c1OC,i
COCCNc1nc(-c2ccc(NC(=O)C(C)C)cc2)cs1,i
Brc1ccc(-c2ccnc3nc(-c4ccco4)nn23)s1,28µM*
Cc1ccc(CNC(=O)COC(=O)c2ccc3c(c2)NC(=O)CS3)cc1,i
C=CCNC(=O)c1ccc(-c2nnc3ccc(NC(=O)C4CCC4)cn23)cc1,22µM*
O=C1NCc2ccccc2CC12CCN(Cc1ccsc1)CC2,i
CCCC(C)(C)NC(=O)Cc1ccc(OC)c(OC)c1,i
CS(=O)(=O)c1ccc(-c2nc(C(=O)N3CCCC3)n3ccccc23)cc1,i
CCCCN(C)Cc1ccc(OCc2ccccc2)c(OC)c1,i
Cc1cc(=O)n2[nH]c(NCc3ccccc3)nc2n1,i
CN(Cc1ccccc1)Cc1nc2c(n1Cc1ccccc1)C(=O)N(Cc1ccccc1C#N)CCN2,i
CCOC(=O)CCNC(=O)N1c2ccccc2CC1c1nc(C(C)C)no1 (configuration not stated),i
O=C1NC2(CCCN(Cc3ccsc3)C2)Oc2ccccc21 (configuration not stated),i
SMILES,KDM5B inh
CCc1ccc(NC(=O)C2=CC(c3ccc4c(c3)OCO4)=NS(=O)(=O)N2C)cc1,i
O=C(c1ncccn1)N1CCNc2cnc(Nc3ccc(-n4ccnc4)cc3)nc2C1,i
Cc1ccc(-n2cccc2CC(=O)NCC(C)C)cc1,i
CCCCN1CCc2c(c3ccccc3n2Cc2ccccc2)C1,i
CCCc1noc(-c2ccn3c(CNC(=O)c4ccccc4OCC)nnc3c2)n1,10µM*
CCCCN(Cc1ccccc1)c1ccc(NS(=O)(=O)c2ccc(C(C)=O)cc2)cc1C(=O)O,i
CCOC(=O)c1c(NC(=O)CSc2ncnc3ccccc23)sc2c1CCCC2,i
COc1cccc(CC(=O)N2CCC(Cn3c(C)cnc3C3CCC3)CC2)c1,i
Cc1cccn2cc(CSc3nnc(-c4ccccc4)o3)nc12,i
Cn1c(C(=O)NCCN2CCOCC2)nc2nc(-c3ccccc3)c(Cl)cc21,35µM*
Nc1cc(N)nc(SCCC(=O)Nc2ccc(Br)cc2F)n1,i
CCCc1ccc(S(=O)(=O)NC2CCN(c3ccc(=O)n(CC4CC4)n3)CC2)cc1,28µM*
COCCN(C)C(=O)c1ccc2c(c1)NC(C)(COc1ccc3[nH]ccc3c1)CO2 (configuration not stated),i
Cc1cc(C(=O)OCC(=O)Nc2cccc(F)c2)c2ccccc2n1,i
Cc1cc(C)n2nc(N(Cc3cccc(C#N)c3)S(=O)(=O)c3ccccc3)nc2n1,i
CCc1cccc(NC(=O)C2CCc3ncc(-c4ccsc4)n3C2)c1 (configuration not stated),i
CC(C)(C)CC(=O)NCC(=O)N1CCN(c2ccccn2)CC1,28µM*
CSCCC(NS(=O)(=O)c1ccc2c(c1)oc(=O)n2C)C(=O)Nc1cc(C)cc(C)c1 (configuration not stated),i
O=C(Cc1ccccn1)N1CCCN(c2nc3ncccc3o2)CC1,i
CC(C)n1cc2cc(C(=O)NCc3cnccn3)sc2c1,16µM*
Cc1nccn1CCNC(=O)c1ccc(CC2CCN(S(C)(=O)=O)CC2)cc1,i
COc1ncc(-c2ccc3ncn(C4CC4)c(=O)c3n2)cn1,32µM*
CS(=O)(=O)N1CCc2cc(C(=O)NCCc3ccccc3)ccc21,i
COc1ccc(Cl)cc1CN(C)c1cc(C2CC(N)C2)ncn1 (configuration not stated),i
CC(C)C(=O)N1CCC(NC(=O)CCn2ccc3ccccc32)CC1,i
